# Data: PubChem BioAssay AID1159580 (chemical genetic matrix, 2015)
# The whole screen tested about 5,500 compounds, of which about 2,000 (36%) were called active. About 18% were inconclusive and are not listed. The list shows a part of the results. Unmarked numbers belong to inactive results. Cut-off read from the data, not from the text of the source: active = normalized growth mostly below about 0.91 (no sharp cut-off); inconclusive = no clear call, values can overlap the other calls; inactive = mostly above about 0.92.
# Test: chemical genetic growth profiling, strain panel (AID 1159580);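 note: tested at 20 µM; growth read once vehicle control cultures reached saturation at 30 °C; 1 = growth at the plate median or of vehicle wells; lower values mean less growth of the strain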
# Settings: growth OD
# [1] = S. cerevisiae deletion strains, locus YAL013W, strain DEP1, hits give low values
# [2] = S. cerevisiae deletion strains, locus YBR229C, strain ROT2, hits give low values
# [3] = S. cerevisiae deletion strains, locus YCL061C, strain MRC1, hits give low values
# [4] = S. cerevisiae deletion strains, locus YDL101C, strain DUN1, hits give low values
# [5] = S. cerevisiae deletion strains, locus YDR150W, strain NUM1, hits give low values
# [6] = S. cerevisiae deletion strains, locus YEL061C, strain CIN8, hits give low values
# [7] = S. cerevisiae deletion strains, locus YGR078C, strain PAC10, hits give low values
# [8] = S. cerevisiae deletion strains, locus YGR229C, strain SMI1, hits give low values
# [9] = S. cerevisiae deletion strains, locus YHR030C, strain SLT2, hits give low values
# [10] = S. cerevisiae deletion strains, locus YHR087W, strain rtc3, hits give low values
# [11] = S. cerevisiae deletion strains, locus YJR043C, strain POL32, hits give low values
# [12] = S. cerevisiae deletion strains, locus YJR075W, strain HOC1, hits give low values
# [13] = S. cerevisiae deletion strains, locus YLR039C, strain RIC1, hits give low values
# [14] = S. cerevisiae deletion strains, locus YLR058C, strain SHM2 (second series), hits give low values
# [15] = S. cerevisiae deletion strains, locus YLR085C, strain ARP6, hits give low values
# [16] = S. cerevisiae deletion strains, locus YLR262C, strain YPT6, hits give low values
# [17] = S. cerevisiae deletion strains, locus YML094W, strain GIM5, hits give low values
# [18] = S. cerevisiae deletion strains, locus YMR219W, strain ESC1, hits give low values
# [19] = S. cerevisiae deletion strains, locus YMR263W, strain SAP30, hits give low values
# [20] = S. cerevisiae deletion strains, locus YMR307W, strain GAS1, hits give low values
# [21] = S. cerevisiae deletion strains, locus YNL153C, strain GIM3, hits give low values
# [22] = S. cerevisiae deletion strains, locus YNL298W, strain CLA4 (second series), hits give low values
# [23] = S. cerevisiae deletion strains, locus YNL322C, strain KRE1, hits give low values
# [24] = S. cerevisiae deletion strains, locus YNR030W, strain Alg12, hits give low values
# [25] = S. cerevisiae deletion strains, locus YPL055C, strain LGE1, hits give low values
# [26] = S. cerevisiae deletion strains, locus YPL241C, strain CIN2, hits give low values
# [27] = S. cerevisiae deletion strains, locus YPR135W, strain CTF4, hits give low values
structure (smiles),measurement,setting,value
COC(=O)c1ccc(S(=O)(=O)N2CCC(C(N)=O)CC2)n1C,normalized growth,[1],0.97
same,normalized growth,[2],1
same,normalized growth,[3],0.99
same,normalized growth,[4],0.97
same,normalized growth,"S. cerevisiae deletion strains, locus YDL134C, strain PPH21, hits give low values",1.03
same,normalized growth,[5],0.881
same,normalized growth,[6],1.02
same,normalized growth,[7],0.989
same,normalized growth,[8],1
same,normalized growth,[9],1.05
same,normalized growth,[10],0.993
same,normalized growth,[11],0.983
same,normalized growth,[12],0.988
same,normalized growth,"S. cerevisiae deletion strains, locus YKL190W, strain CNB1, hits give low values",1.02
same,normalized growth,[13],1.01
same,normalized growth,[14],0.991
same,normalized growth,[15],1.06
same,normalized growth,[16],1.03
same,normalized growth,[17],0.999
same,normalized growth,[18],0.99
same,normalized growth,[19],0.981
same,normalized growth,[20],1.05
same,normalized growth,[21],1.01
same,normalized growth,[22],1.06
same,normalized growth,[23],1
same,normalized growth,[24],1.04
same,normalized growth,[25],0.852
same,normalized growth,[26],1.02
same,normalized growth,[27],1
CCOC(=O)c1ccc(NC(=O)CCC(=O)O)cc1,normalized growth,[1],0.994
same,normalized growth,[2],0.983
same,normalized growth,[4],0.978
same,normalized growth,[5],0.99
same,normalized growth,[6],0.99
same,normalized growth,[7],0.99
same,normalized growth,[9],1.07
same,normalized growth,[10],0.982
same,normalized growth,[11],1.01
same,normalized growth,[12],1
same,normalized growth,[13],1.06
same,normalized growth,[14],0.987
same,normalized growth,[15],1.02
same,normalized growth,[16],1.05
same,normalized growth,[17],1
same,normalized growth,[18],0.991
same,normalized growth,[19],0.981
same,normalized growth,[20],1.01
same,normalized growth,[21],1.01
same,normalized growth,[22],1.01
same,normalized growth,[23],0.989
same,normalized growth,[24],1.02
same,normalized growth,"S. cerevisiae deletion strains, locus YOL006C, strain TOP1, hits give low values",1.04
same,normalized growth,[25],1
same,normalized growth,[26],1.01
same,normalized growth,[27],1.13
CCOC(=O)c1ccc(NC(N)=S)cc1,normalized growth,[1],1.01
same,normalized growth,[2],1.01
same,normalized growth,[3],0.994
same,normalized growth,[4],0.994
same,normalized growth,[5],0.941
same,normalized growth,[6],0.998
same,normalized growth,[7],0.993
same,normalized growth,[8],1
same,normalized growth,[9],1.03
same,normalized growth,[10],0.992
same,normalized growth,[11],0.997
same,normalized growth,[12],0.956
same,normalized growth,[13],1.01
same,normalized growth,[14],0.998
same,normalized growth,[15],0.974
same,normalized growth,[16],1.05
same,normalized growth,[17],0.966
same,normalized growth,[18],0.998
same,normalized growth,[19],0.935
same,normalized growth,[20],0.935
same,normalized growth,[21],0.979
same,normalized growth,[22],1
same,normalized growth,[23],1.01
same,normalized growth,[24],1
same,normalized growth,[25],0.949
same,normalized growth,[26],0.986
same,normalized growth,[27],0.968
same,normalized growth,"S. cerevisiae strains, strain wild type, hits give low values",1.01
CCOC(=O)/C(C#N)=C(\Nc1ccc(C(=O)OCC)cc1)SC,normalized growth,"S. cerevisiae deletion strains, locus YAR019C, strain CDC15, hits give low values",0.982
same,normalized growth,"S. cerevisiae deletion strains, locus YBL105C, strain PKC1, hits give low values",0.977
same,normalized growth,"S. cerevisiae deletion strains, locus YBR135W, strain CKS1, hits give low values",0.98
same,normalized growth,"S. cerevisiae deletion strains, locus YBR136W, strain MEC1, hits give low values",0.974
same,normalized growth,"S. cerevisiae deletion strains, locus YBR160W, strain CDC28, hits give low values",0.98
same,normalized growth,"S. cerevisiae deletion strains, locus YDL017W, strain CDC7, hits give low values",0.978
same,normalized growth,"S. cerevisiae deletion strains, locus YDL028C, strain MPS1, hits give low values",0.984
same,normalized growth,[4],0.977
same,normalized growth,"S. cerevisiae deletion strains, locus YDL108W, strain KIN28, hits give low values",0.972
same,normalized growth,"S. cerevisiae deletion strains, locus YDL132W, strain cdc53, hits give low values",0.981
same,normalized growth,"S. cerevisiae deletion strains, locus YDL214C, strain PRR2, hits give low values",0.929
same,normalized growth,"S. cerevisiae deletion strains, locus YDR052C, strain DBF4, hits give low values",0.983
same,normalized growth,"S. cerevisiae deletion strains, locus YDR054C, strain cdc34, hits give low values",0.984
same,normalized growth,"S. cerevisiae deletion strains, locus YDR226W, strain ADK1, hits give low values",0.979
same,normalized growth,"S. cerevisiae deletion strains, locus YDR477W, strain SNF1, hits give low values",0.954
same,normalized growth,"S. cerevisiae deletion strains, locus YER123W, strain YCK3, hits give low values",0.91
same,normalized growth,"S. cerevisiae deletion strains, locus YER133W, strain GLC7, hits give low values",0.945
same,normalized growth,"S. cerevisiae deletion strains, locus YFL009W, strain cdc4, hits give low values",0.978
same,normalized growth,"S. cerevisiae deletion strains, locus YFL029C, strain CAK1, hits give low values",0.982
same,normalized growth,"S. cerevisiae deletion strains, locus YFR003C, strain YPI1, hits give low values",0.977
same,normalized growth,"S. cerevisiae deletion strains, locus YFR019W, strain FAB1, hits give low values",0.968
same,normalized growth,"S. cerevisiae deletion strains, locus YFR028C, strain CDC14, hits give low values",0.979
same,normalized growth,"S. cerevisiae deletion strains, locus YGR040W, strain KSS1, hits give low values",0.946
same,normalized growth,"S. cerevisiae deletion strains, locus YGR052W, strain FMP48, hits give low values",0.959
same,normalized growth,"S. cerevisiae deletion strains, locus YGR092W, strain DBF2, hits give low values",0.947
same,normalized growth,[9],0.815 (active)
same,normalized growth,"S. cerevisiae deletion strains, locus YHR079C, strain IRE1, hits give low values",0.841
same,normalized growth,"S. cerevisiae deletion strains, locus YHR082C, strain KSP1, hits give low values",0.998
same,normalized growth,"S. cerevisiae deletion strains, locus YHR205W, strain SCH9, hits give low values",0.872
same,normalized growth,"S. cerevisiae deletion strains, locus YIL147C, strain SLN1, hits give low values",0.98
same,normalized growth,"S. cerevisiae deletion strains, locus YJL095W, strain BCK1, hits give low values",0.934
same,normalized growth,"S. cerevisiae deletion strains, locus YJL128C, strain PBS2, hits give low values",0.913
same,normalized growth,"S. cerevisiae deletion strains, locus YJL157C, strain FAR1, hits give low values",0.945
same,normalized growth,"S. cerevisiae deletion strains, locus YJR016C, strain ILV3, hits give low values",0.99
same,normalized growth,"S. cerevisiae deletion strains, locus YJR066W, strain TOR1 (second series), hits give low values",0.941
same,normalized growth,"S. cerevisiae deletion strains, locus YJR066W, strain TOR1, hits give low values",0.985
same,normalized growth,"S. cerevisiae deletion strains, locus YKL048C, strain ELM1, hits give low values",0.921
same,normalized growth,"S. cerevisiae deletion strains, locus YKL067W, strain YNK1, hits give low values",0.928
same,normalized growth,"S. cerevisiae deletion strains, locus YKL101W, strain HSL1, hits give low values",0.908
same,normalized growth,"S. cerevisiae deletion strains, locus YKL193C, strain SDS22, hits give low values",0.984
same,normalized growth,"S. cerevisiae deletion strains, locus YKL203C, strain TOR2, hits give low values",0.977
same,normalized growth,"S. cerevisiae deletion strains, locus YLR113W, strain HOG1, hits give low values",0.706 (active)
same,normalized growth,"S. cerevisiae deletion strains, locus YLR133W, strain CKI1, hits give low values",0.953
same,normalized growth,"S. cerevisiae deletion strains, locus YLR403W, strain SFP1, hits give low values",0.954
same,normalized growth,"S. cerevisiae deletion strains, locus YML070W, strain DAK1, hits give low values",0.909
same,normalized growth,"S. cerevisiae deletion strains, locus YMR001C, strain CDC5, hits give low values",0.981
same,normalized growth,"S. cerevisiae deletion strains, locus YMR205C, strain PFK2 (second series), hits give low values",0.949
same,normalized growth,"S. cerevisiae deletion strains, locus YMR277W, strain FCP1, hits give low values",0.983
same,normalized growth,"S. cerevisiae deletion strains, locus YNL006W, strain LST8, hits give low values",0.98
same,normalized growth,"S. cerevisiae deletion strains, locus YNL020C, strain ARK1, hits give low values",0.944
same,normalized growth,"S. cerevisiae deletion strains, locus YNL161W, strain CBK1, hits give low values",0.978
same,normalized growth,"S. cerevisiae deletion strains, locus YNL183C, strain NPR1, hits give low values",0.948
same,normalized growth,"S. cerevisiae deletion strains, locus YNL207W, strain RIO2, hits give low values",0.975
same,normalized growth,"S. cerevisiae deletion strains, locus YNL222W, strain SSU72, hits give low values",0.982
same,normalized growth,"S. cerevisiae deletion strains, locus YNL307C, strain MCK1 (second series), hits give low values",0.931
same,normalized growth,"S. cerevisiae deletion strains, locus YOL078W, strain AVO1, hits give low values",0.994
same,normalized growth,"S. cerevisiae deletion strains, locus YOL136C, strain PFK27, hits give low values",0.912
same,normalized growth,"S. cerevisiae deletion strains, locus YOR061W, strain CKA2, hits give low values",0.949
same,normalized growth,"S. cerevisiae deletion strains, locus YOR119C, strain RIO1, hits give low values",1.02
same,normalized growth,"S. cerevisiae deletion strains, locus YOR231W, strain MKK1, hits give low values",0.864
same,normalized growth,"S. cerevisiae deletion strains, locus YOR329C, strain SCD5, hits give low values",0.98
same,normalized growth,"S. cerevisiae deletion strains, locus YPL031C, strain PHO85, hits give low values",0.957
same,normalized growth,"S. cerevisiae deletion strains, locus YPL153C, strain RAD53, hits give low values",0.954
same,normalized growth,"S. cerevisiae deletion strains, locus YPL204W, strain HRR25, hits give low values",0.948
same,normalized growth,"S. cerevisiae deletion strains, locus YPL209C, strain IPL1, hits give low values",0.982
same,normalized growth,"S. cerevisiae deletion strains, locus YPL256C, strain CLN2, hits give low values",0.751 (active)
same,normalized growth,"S. cerevisiae deletion strains, locus YPR025C, strain CCL1, hits give low values",0.979
same,normalized growth,"S. cerevisiae deletion strains, locus YPR106W, strain ISR1, hits give low values",0.978
same,normalized growth,"S. cerevisiae deletion strains, locus YPR111W, strain DBF20, hits give low values",0.947
same,normalized growth,"S. cerevisiae deletion strains, strain NNK1, hits give low values",0.959
same,normalized growth,"S. cerevisiae deletion strains, strain TSCII, hits give low values",0.984
O=C1N(c2ccccc2)c2ccccc2C1(Cc1ccncc1)Cc1ccncc1,normalized growth,"S. cerevisiae deletion strains, locus YAL040C, strain CLN3, hits give low values",1.01
same,normalized growth,"S. cerevisiae deletion strains, locus YCL061C, strain MRC1 (second series), hits give low values",1.01
same,normalized growth,[5],1
same,normalized growth,"S. cerevisiae deletion strains, locus YDR363W, strain ESC2, hits give low values",1.03
same,normalized growth,"S. cerevisiae deletion strains, locus YER002W, strain NOP16, hits give low values",0.988
same,normalized growth,[12],1.02
same,normalized growth,[20],0.997
same,normalized growth,"S. cerevisiae deletion strains, locus YNL175C, strain NOP13, hits give low values",0.996
same,normalized growth,"S. cerevisiae deletion strains, locus YNL197C, strain WHI3, hits give low values",0.997
same,normalized growth,"S. cerevisiae deletion strains, locus YNL224C, strain SQS1, hits give low values",1
same,normalized growth,[23],1.03
same,normalized growth,"S. cerevisiae deletion strains, locus YOR083W, strain WHI5 (second series), hits give low values",1.02
same,normalized growth,[25],1.03
same,normalized growth,[26],0.995
